Shown are actives, neighbours in structure and some others; about 11% of the full set was active somewhere.
VDR inhibitor: vitamin D3 receptor (human) inhibition; P11473; VDR-SRC2-3 peptide fluorescence polarization, 2 h; Potency, µM, for inactives: max response, negative = inhibition, hits mostly inhibitors; 400,000 compounds, 0.93% hits; further: on the % scale 0 is the no-effect control and ±100 the full control effect
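Compounds are added to VDR with labelled SRC2-3 coactivator peptide and held 2 h at room temperature. Inhibition of the VDR–peptide interaction is then read as a change in fluorescence polarization.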
BAZ2B inh: inhibitors of human BAZ2B bromodomain. Potency, µM (doses to about 114 µM), for inactives: at the highest dose activity change, negative = inhibition, hits mostly inhibitors. 360,000 compounds, 4.4% hits. AlphaScreen BAZ2B-H3K14Ac peptide displacement. AID 504333; further: on the % scale 0 is the no-effect control and ±100 the full control effect; nearly all actives have a fitted effect of over 60% in size
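AlphaScreen luminescence quantifies BAZ2B engagement of H3K14Ac peptide; the protein and biotinylated peptide are both at 50 nM final, buffer PBS pH 7.4 with 0.01% Tween-20, all steps at room temperature.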
JMJD2A Tudor inh: blocks the human JMJD2A Tudor domain; AlphaScreen JMJD2A-Tudor / H3K4me3 peptide binding; AID 504339; Potency, µM (titrated, usually from 114 µM), for inactives: at the highest dose activity change, negative = inhibition, hits mostly inhibitors; O75164; 390,000 compounds, 4.4% hits; further: on the % scale 0 is the no-effect control and ±100 the full control effect; nearly all actives have a fitted effect of over 50% in size
G9a block: blocks human histone lysine methyltransferase G9a | AID 504332 | Potency, µM (titrated, usually from 102 µM), for the others: at the top dose activity, negative = inhibition, hits mostly inhibitors | G9a H3K9 monomethylation, AlphaScreen, 2 h | 350,000 compounds, 8.8% hits; further: on the % scale 0 is the no-effect control and ±100 the full control effect; nearly all actives have a fitted effect of over 75% in size
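Using a bead-based AlphaScreen, monomethylated H3K9 product from 2 h room-temperature reactions (G9a 20 nM, peptide 500 nM, SAM 20 uM) was detected with 0.5 ug/mL rabbit anti-H3K9me1 antibody.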
PLK1 PBD inh: PLK1 (human) polo-box domain binding inhibition; P53350; Plk1 PBD binding of FITC phosphopeptide, fluorescence polarization; Potency, µM, for inactives: max response, negative = inhibition, hits mostly inhibitors; 360,000 compounds, 2.8% hits; AID 720504; further: series mostly up to about 57 µM; on the % scale 0 is the no-effect control and ±100 the full control effect; nearly all actives have a fitted effect of over 65% in size
HP1b chromo inh: inhibitors of HP1-beta chromodomain binding to methylated histone tails. AID 540317. AlphaScreen HP1-beta / biotin-H3K9me3 peptide binding. Potency, µM (series often up to 114 µM), inactives show at the top dose activity change, negative = inhibition, hits mostly inhibitors. 390,000 compounds, 0.56% hits; further: nearly all actives have a fitted effect of over 70% in size
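Compound inhibition of the preformed complex between 50 nM HP1-beta and 50 nM biotinylated H3K9me3 peptide was read by AlphaScreen. Buffer was PBS pH 7.4 with 0.01% Tween-20. Incubations ran 30 min at room temperature, with 10 ug/mL donor/acceptor beads.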
An asterisk follows results filed as active; u = inconclusive; x = no result shown; [ ] = another dose, or the depositor's remark. The call rests on the fitted dose curve; in most records, active means well fitted curve in the direction sought with a large enough effect; inconclusive means small, poorly fitted or top-dose-only effect, or another doubt; inactive means no such curve, though single readings can be large; an effect the other way counts as inactive or inconclusive. Potency means the concentration at half of the fitted maximal effect.

SMILES	VDR inhibitor	BAZ2B inh	JMJD2A Tudor inh	G9a block	PLK1 PBD inh	HP1b chromo inh
O=C(O)CCCCCNC(=O)c1ccccc1	7%	-5%	-29%	24%	-8%	55%
Cc1cccc(C(=O)OCc2cc(=O)n3ccsc3n2)c1	5%	-5%	-6%	2%[59 µM]	x	-3%
CCOc1ccccc1NC1=NCC(=O)N1Cc1ccc(F)cc1	-6%	u	-15%	50µM*	-12%	13%
N/C(Cc1ccc(Cl)cc1Cl)=N\OC(=O)c1ccc(Br)o1	-6%	-19%	5%	48%[12.7 µM]	-8%	33%
CCN1CCCC1CNC(=O)c1ccc2c(c1)NC(=O)/C(=C\c1ccc(OC)c(OC)c1)S2 (stereo not drawn)	-4%	25µM*	28µM*	-9%[0.0925 µM]	-14%	-17%[57 µM]
Cc1cccc(OCCCN2CCCCCC2)c1	0%	79µM*	7.9µM*	6.3µM*	0%	u
CCc1nnc(N/N=C/c2c(F)cccc2Cl)n1N	-3%	-5%	7%	45µM*	1%	45%
Fc1ccc(-n2ncc3c(N4CCN(c5ccccc5F)CC4)ncnc32)cc1	15%	9%	-17%	18%[59 µM]	x	26%
CC(C)(C)c1ccc(OCC(=O)Nc2ccc(S(=O)(=O)Nc3ncccn3)cc2)cc1	12%	-2%	-26%	-7%[59 µM]	x	45%
Cc1ccc(S(=O)(=O)NCC(c2ccc(N(C)C)cc2)N2CCc3ccccc32)cc1 (stereo not drawn)	14%	6.3µM*	14µM*	11µM*	x	u
Cc1[nH]c(=O)c(C#N)c(C)c1CCC(=O)NCc1cccc(C(F)(F)F)c1	-10%	0%	-22%	6%	-8%	-6%
CCN(C(=O)c1c(C)noc1C)c1c(N)n(Cc2ccccc2)c(=O)[nH]c1=O	7%	-1%	-10%	-7%[12.7 µM]	-1%	46%
O=S(=O)(c1ccc2nc(COc3ccccc3)[nH]c2c1)N1CCOCC1	3%	u	-23%	50µM*	-7%	47%
O=C(COc1ccc(OCc2ccccc2)cc1)NN=C1CCCC1	-9%	-26%	9%	25%	-6%	-10%
Oc1c(C(c2ccc(F)cc2)N2CCCC2)sc2nc(-c3ccco3)nn12 (stereo not drawn)	1%	-23%	-27%	13µM*	x	-2%
COc1ccc2c(c1)C(=O)[C@@H](OC(=O)Nc1ccc(C)c(Br)c1)[C@H](c1ccc(OC)c(Br)c1)O2	-7%	x	x	x	x	x
CC(C)CC(=O)Nc1ccc(S(=O)(=O)NCc2ccco2)cc1	6%	-38%	-24%	18µM*	-2%	23%
CCc1nnc(NC(=O)CSc2ccc(-c3ccc(-n4cccn4)cc3)nn2)s1	6%	12%	-4%	10µM*	-15%	31%
CCOC(=O)c1ccccc1NC(=O)Cn1ncc2c1-c1ccccc1OC2	1%	-20%	4%	9%[59 µM]	x	34%
CC(c1ccon1)N(C)C(=O)c1cccc(OC2CCN(S(C)(=O)=O)CC2)c1 (stereo not drawn)	x	x	x	x	3%	x
Cc1nnc(N/N=C\c2ccc(-c3ccccc3[N+](=O)[O-])o2)n1N	-16%	71µM*	u	6.3µM*	-17%	-8%
O=C(Nc1ccc(Cl)c(-c2nc3ccccc3o2)c1)c1cccc2c(Cl)cccc12	-10%	-13%	10%	-5%[59 µM]	x	25%
CCN(CC)CCN(CC(=O)N(C1CCCCC1)C1CCCCC1)C(=O)c1cccnc1	11%	u	-9%	50µM*	-1%	36%
Cc1ccccn1	-10%	x	x	-3%[12.7 µM]	x	x
CN(C)c1ccc(NC(=S)c2ccccn2)cc1	-24%	2.8µM*	11µM*	8.9µM*	13µM*	13µM*
SMILES	VDR inhibitor	BAZ2B inh	JMJD2A Tudor inh	G9a block	PLK1 PBD inh	HP1b chromo inh
Cc1ccc([C@@H]2CC=C(C(=O)O)[C@H](c3ccc(Br)cc3)N2S(=O)(=O)c2ccc(C)cc2)cc1	-10%	x	u	x	u	34%
Cc1ccc(CNC(=O)CCS(=O)(=O)c2ccc3c(c2)NC(=O)CO3)cc1	-15%	-20%	u	-3%	27µM*	20%
CCCCCSc1nncc(=O)[nH]1	8%	4%	-11%	u	-9%	27%
Cc1ccc(OCc2nnc(SCC(=O)N3C(C)CCCC3C)o2)cc1 (stereo not drawn)	-1%	5%	4%	20%	-1%	51%
Cc1cccc(OCC(=O)Nc2cccc(-c3nc4ccccc4s3)c2)c1	-10%	5%	-2%	13%[59 µM]	x	56%
O=C(NCCSCc1c(F)cccc1Cl)C1CCN(S(=O)(=O)Cc2ccccc2)CC1	5%	-4%	-12%	-30%[59 µM]	x	19%
Cc1c(CN2CCC(CO)(CCOc3ccccc3)CC2)c(=O)n(-c2ccccc2)n1C	-5%	2%	-10%	3%	-7%	21%
CC(NCc1ccco1)C(=O)N1CCc2ccccc2C1 (stereo not drawn)	-2%	56µM*	11µM*	u	-2%	u
O=C(CN1CCN(c2ccccc2F)CC1)Nc1ccccc1F	5%	-14%	-14%	50µM*	-9%	36%
CN(CC(=O)Nc1ccc(Cl)c(Cl)c1)CC(=O)Nc1ccc2c(c1)OCO2	-13%	u	-29%	-8%[2.33 µM]	4%	5%
CSc1ncc(C(=O)Nc2cccc(C)c2C)c(-c2ccccc2)n1	-4%	-27%	-12%	-8%[59 µM]	x	4%
CCN1/C(=C\C=C2\C(=O)N(c3ccccc3)C(=S)N2C)Sc2ccccc21	5%	x	-22%	u	-12%	-33%[57 µM]
COc1cccc(CN(C)C(=O)c2[nH]c(C)c(C(C)=O)c2C)c1OC	u	u	u	u	27µM*	-6%
C=CCSc1nc2c(c(=O)[nH]c(=O)n2C)n1CC	-16%	1%	-20%	u	24µM*	u
C=CCNc1nc(C(=O)OCC(=O)NCc2ccccc2OC)cs1	3%	2%	-14%	10%[59 µM]	-9%	4%
COc1ccc(N2CCN(Cc3cc(=O)oc4cc5c(cc34)CCCC5)CC2)cc1	7%	5%	-9%	8%[59 µM]	-4%	28%
OC(COC(c1ccccc1)c1ccccc1)CN1CCN(c2ccccn2)CC1 (stereo not drawn)	20%	-33%	-31%	7%[59 µM]	-15%	13%
CC(=O)Nc1cccc(C(=O)N/N=C/c2cccc(C)n2)c1	u	47%	13µM*	-30%	27µM*	2%
Cc1ccc(NC(=S)NNC(=O)c2nn(C)cc2Cl)cc1	9%	18%[57.1 µM]	-9%	35µM*	-8%	25%
O=c1oc2c(CN3CCCCC3)c(O)ccc2cc1-c1nc2ccccc2[nH]1	4%	9%	-3%	14%[12.7 µM]	27µM*	44%
C=C(C)CNC(=S)Nc1cccc2cnccc12	-7%	34%	-1%	25%	-19%	54%
CCN(CC1CCCN(CCc2cccc(OC)c2)C1)C(=O)c1ccoc1C (stereo not drawn)	4%	-20%	-23%	21%	-13%	8%

Compound activity (PubChem)
